Test results taken from PubChem BioAssay (NCI).
About 79,000 compounds went through this panel and 15% of them were active in at least one assay; those are over-represented in the sample as a whole. Active and inactive are the calls of the source. Cut-off read from the data, not from the text of the source: active = growth inhibition above about 70%; inactive = the rest.

Legend:
[1] = NCI Yeast Anticancer Drug Screen. Data for the wt1 strain (AID 149);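 note: 0% = growth of vehicle-treated wt1 cultures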; conditions: S. cerevisiae wt1 strain (SPY 50644) growth inhibition, stronger effect = higher value
Method in brief: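 The wt1 strain was treated with compounds, and growth was compared with vehicle-treated cultures to give inhibition.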

[2] = NCI Yeast Anticancer Drug Screen. Data for the rad50EPP+ strain (AID 151);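 note: 0% = growth of vehicle-treated control cultures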; conditions: S. cerevisiae rad50 mutant strain, stronger effect = higher value
Method in brief: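 Measured: growth inhibition of rad50EPP+ yeast. Reference: vehicle-treated controls. Screen uses strains with defined genetic alterations in DNA damage repair or cell cycle control.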

[3] = NCI Yeast Anticancer Drug Screen. Data for the mgt1 strain (AID 153); conditions: S. cerevisiae mgt1 mutant growth inhibition, stronger effect = higher value
Method in brief: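 Compounds were applied to mgt1 mutant yeast, and growth was then compared against vehicle-treated control cultures to give percent inhibition.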

[4] = NCI Yeast Anticancer Drug Screen. Data for the rad50 strain (AID 155);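 note: 0% = growth of vehicle-only cultures of the same strain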; conditions: S. cerevisiae rad50 strain growth inhibition, stronger effect = higher value
Method in brief: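 Cells are treated with compound, grown, and their growth is then scored against vehicle-only cultures of the same repair-deficient yeast strain.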

[5] = NCI Yeast Anticancer Drug Screen. Data for the mec2-1 strain (AID 157); conditions: S. cerevisiae mec2-1 strain, stronger effect = higher value
Method in brief: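 Compounds were applied to mec2-1 yeast cells. Their growth was then compared with that of vehicle-treated cultures to give growth inhibition.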

[6] = NCI Yeast Anticancer Drug Screen. Data for the rad14 strain (AID 159);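 note: 0% = growth of vehicle-treated control cultures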; conditions: S. cerevisiae rad14 strain growth inhibition, stronger effect = higher value
Method in brief: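 Readout: yeast growth inhibition, referenced to vehicle-only cultures. Strain bears a defined alteration in DNA damage repair.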

[7] = NCI Yeast Anticancer Drug Screen. Data for the sgs1 mgt1 strain (AID 161);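 note: 0% = growth of cultures given vehicle only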; conditions: S. cerevisiae sgs1 mgt1 strain, stronger effect = higher value
Method in brief: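 This yeast growth screen uses a strain with defined DNA-repair lesions; compound-treated growth is compared with vehicle-treated growth.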

[8] = NCI Yeast Anticancer Drug Screen. Data for the CLN2oe strain (AID 163);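 note: 0% = growth of vehicle-only control cultures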; conditions: S. cerevisiae CLN2oe strain, stronger effect = higher value
Method in brief: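 Cells of an engineered yeast line with disturbed cell-cycle regulation are treated with compound. Inhibition of growth is then calculated relative to the vehicle-treated reference.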

[9] = NCI Yeast Anticancer Drug Screen. Data for the cln2 rad14 strain (AID 165);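 note: 0% = growth equal to vehicle treated cultures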; conditions: S. cerevisiae cln2 rad14 strain, stronger effect = higher value
Method in brief: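 Strain: cln2 rad14 yeast, altered in cell cycle control and DNA damage repair. Read-out: growth inhibition vs vehicle.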

[10] = NCI Yeast Anticancer Drug Screen. Data for the bub3 strain (AID 167); conditions: S. cerevisiae bub3 mutant strain, stronger effect = higher value
Method in brief: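 Part of a panel of yeast mutants defective in DNA damage repair or cell cycle regulation. Each strain is grown with compound, and inhibition is calculated relative to solvent-treated cultures.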

[11] = NCI Yeast Anticancer Drug Screen. Data for the wt2 strain (AID 169);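 note: 0% = growth of vehicle-treated yeast cultures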; conditions: S. cerevisiae wt2 strain growth inhibition, stronger effect = higher value
Method in brief: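 Growth of compound-treated yeast is measured and expressed as inhibition relative to vehicle-only controls.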

[12] = NCI Yeast Anticancer Drug Screen. Data for the mlh1 strain (AID 171);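 note: 0% = growth of vehicle-treated control cultures of the same strain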; conditions: S. cerevisiae mlh1 strain growth inhibition, stronger effect = higher value
Method in brief: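 Test agents were incubated with yeast bearing a defined DNA damage repair or cell cycle control alteration; values are growth inhibition normalised to vehicle-treated cultures.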

[13] = NCI Yeast Anticancer Drug Screen. Data for the sgs1 strain (AID 173);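 note: 0% = growth of vehicle-only control cultures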; conditions: S. cerevisiae sgs1 mutant, stronger effect = higher value
Method in brief: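 Strain with an altered DNA repair or cell cycle pathway exposed to compound. Growth then measured. Value = inhibition versus vehicle control.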

[14] = NCI Yeast Anticancer Drug Screen. Data for the mlh1 rad18 strain (AID 175); conditions: S. cerevisiae mlh1 rad18 strain growth inhibition, stronger effect = higher value
Method in brief: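 A repair-deficient yeast strain is exposed to test compound, and growth is scored relative to vehicle-treated controls.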

[15] = NCI Yeast Anticancer Drug Screen. Data for the rad18 strain (AID 177); conditions: S. cerevisiae rad18 mutant growth inhibition, stronger effect = higher value
Method in brief: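 DNA-repair-defective yeast; compound treatment; growth inhibition scored against vehicle.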

[16] = NCI Yeast Anticancer Drug Screen. Data for the rad52 strain (AID 147);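 note: 0% = growth of vehicle-treated control cultures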; conditions: S. cerevisiae rad52 mutant growth inhibition, stronger effect = higher value
Method in brief: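 Growth of repair-deficient yeast cells was compared between compound-treated and vehicle-treated cultures to give percent inhibition.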

[17] = at 5.0 µM (retest, dose inferred, filed as 0.5)
[18] = at 50.0 µM (retest, dose inferred, filed as 5.0)

Measured: growth inhibition

O=Nc1ccc(Nc2ccccc2)cc1
active: [1]; at 100.0 µM 97% | [2]; at 33.0 µM 97% | [2]; at 100.0 µM 96% | [3]; at 100.0 µM 97% | [4]; at 50.0 µM 88.8% | [4]; at 100.0 µM 95% | [5]; at 33.0 µM 84% | [5]; [18] 95% | [5]; at 50.0 µM 91% | [5]; at 100.0 µM 97% | [6]; at 100.0 µM 96% | [7]; at 50.0 µM 93.2% | [8]; at 33.0 µM 97% | [8]; at 100.0 µM 96% | [9]; at 50.0 µM 86.3% | [10]; at 33.0 µM 97% | [10]; [18] 91% | [10]; at 50.0 µM 90.5% | [10]; at 100.0 µM 97% | [11]; at 100.0 µM 97% | [12]; at 33.0 µM 83% | [12]; at 100.0 µM 96% | [13]; at 100.0 µM 97% | [14]; [18] 93% | [14]; at 50.0 µM 89.5% | [15]; at 33.0 µM 77% | [15]; at 100.0 µM 96%
inactive: [1]; at 1.2 µM -33% | [1]; at 3.7 µM -26% | [1]; at 11.0 µM -13% | [1]; at 33.0 µM 28% | [2]; at 1.2 µM -14% | [2]; at 3.7 µM -10% | [2]; at 11.0 µM 29% | [3]; at 1.2 µM -50% | [3]; at 3.7 µM -60% | [3]; at 11.0 µM -32% | [3]; at 33.0 µM 63% | [4]; at 1.2 µM -41% | [4]; at 3.7 µM -45% | [4]; [17] 2% | [4]; at 11.0 µM -32% | [4]; at 33.0 µM 39% | [4]; [18] 30% | [5]; at 1.2 µM -33% | [5]; at 3.7 µM -38% | [5]; [17] -10% | [5]; at 11.0 µM -35% | [6]; at 1.2 µM -23% | [6]; at 3.7 µM -28% | [6]; at 11.0 µM -44% | [6]; at 33.0 µM 37% | [7]; [17] -5% | [7]; [18] 13% | [8]; at 1.2 µM -44% | [8]; at 3.7 µM -35% | [8]; at 11.0 µM -5% | [9]; [17] 29% | [9]; [18] 68% | [10]; at 1.2 µM -31% | [10]; at 3.7 µM -14% | [10]; [17] 4% | [10]; at 11.0 µM -16% | [11]; at 1.2 µM -52% | [11]; at 3.7 µM -47% | [11]; at 11.0 µM -59% | [11]; at 33.0 µM 54% | [12]; at 1.2 µM -42% | [12]; at 3.7 µM -36% | [12]; at 11.0 µM -26% | [13]; at 1.2 µM -40% | [13]; at 3.7 µM -42% | [13]; at 11.0 µM -28% | [13]; at 33.0 µM 55% | [14]; [17] 26% | [15]; at 1.2 µM -33% | [15]; at 3.7 µM -24% | [15]; at 11.0 µM 9%

CCN(CC)CC(O)c1cc(-c2ccc(Cl)cc2)nc2c(-c3ccccc3)cccc12 (stereo not drawn)
active: [16]; at 11.0 µM 98% | [16]; at 33.0 µM 98% | [16]; at 100.0 µM 93% | [2]; at 11.0 µM 96% | [2]; at 33.0 µM 98% | [2]; at 100.0 µM 95% | [4]; at 11.0 µM 98% | [4]; at 33.0 µM 98% | [4]; [18] 94% | [4]; at 50.0 µM 94.7% | [4]; at 100.0 µM 93% | [5]; at 11.0 µM 98% | [5]; at 33.0 µM 98% | [5]; [18] 98% | [5]; at 50.0 µM 87.9% | [5]; at 100.0 µM 96% | [6]; at 11.0 µM 99% | [6]; at 33.0 µM 98% | [6]; at 100.0 µM 95% | [7]; [18] 97% | [7]; at 50.0 µM 97.7% | [8]; at 11.0 µM 98% | [8]; at 33.0 µM 97% | [8]; at 100.0 µM 94% | [9]; [18] 91% | [10]; at 11.0 µM 98% | [10]; at 33.0 µM 97% | [10]; [18] 95% | [10]; at 100.0 µM 92% | [11]; at 11.0 µM 99% | [11]; at 33.0 µM 98% | [11]; at 100.0 µM 94% | [12]; at 11.0 µM 99% | [12]; at 33.0 µM 98% | [12]; at 100.0 µM 95% | [13]; at 11.0 µM 98% | [13]; at 33.0 µM 98% | [13]; at 100.0 µM 96% | [15]; at 11.0 µM 98% | [15]; at 33.0 µM 98% | [15]; at 100.0 µM 95%
inactive: [16]; at 1.2 µM -1% | [16]; at 3.7 µM -1% | [2]; at 1.2 µM -1% | [2]; at 3.7 µM 7% | [4]; at 1.2 µM 1% | [4]; at 3.7 µM 6% | [4]; [17] 48% | [5]; at 1.2 µM -8% | [5]; at 3.7 µM -3% | [5]; [17] 32% | [6]; at 1.2 µM -2% | [6]; at 3.7 µM 4% | [7]; [17] 41% | [8]; at 1.2 µM 0% | [8]; at 3.7 µM 2% | [9]; [17] 6% | [9]; at 50.0 µM 8.2% | [10]; at 1.2 µM 1% | [10]; at 3.7 µM -5% | [10]; [17] 22% | [10]; at 50.0 µM 46.3% | [11]; at 1.2 µM -2% | [11]; at 3.7 µM -4% | [12]; at 1.2 µM -2% | [12]; at 3.7 µM 2% | [13]; at 1.2 µM -1% | [13]; at 3.7 µM 3% | [15]; at 1.2 µM -2% | [15]; at 3.7 µM -1%

CN(C)CCNc1cccc2sc3ccc(O)cc3c(=O)c12
inactive: [16]; at 1.2 µM 0% | [16]; at 3.7 µM 1% | [16]; at 11.0 µM 10% | [16]; at 33.0 µM 20% | [16]; at 100.0 µM 43% | [2]; at 1.2 µM 2% | [2]; at 3.7 µM 11% | [2]; at 11.0 µM 15% | [2]; at 33.0 µM 26% | [2]; at 100.0 µM 33% | [3]; at 1.2 µM -1% | [3]; at 3.7 µM -5% | [3]; at 11.0 µM -3% | [3]; at 33.0 µM 0% | [3]; at 100.0 µM 6% | [4]; at 1.2 µM 4% | [4]; at 3.7 µM 6% | [4]; [17] 14% | [4]; at 11.0 µM 11% | [4]; at 33.0 µM 31% | [4]; at 100.0 µM 47% | [5]; at 1.2 µM 4% | [5]; at 3.7 µM 5% | [5]; [17] -1% | [5]; at 11.0 µM 8% | [5]; at 33.0 µM 9% | [5]; [18] 17% | [5]; at 50.0 µM 18.5%
active: [4]; [18] 90% | [4]; at 50.0 µM 87.8%
